# Data published in PubChem BioAssay AID651906 (Vanderbilt Specialized Chemistry Center, 2012).
# Calls of active or inactive are those of the source. How the calls were made is not given here.
# Biological target: Protein deacetylase HDAC6 (Homo sapiens) (UniProt Q9UBN7)
# Test: inhibitors of recombinant human HDAC6 – biochemical, selectivity assay for E-cadherin restoration project, profiling panel (AID 651906)
# Settings: recombinant HDAC6, fluorogenic peptide substrate; series mostly up to 10 µM
# Protein deacetylase HDAC6 (Homo sapiens), sequence (Q9UBN7 whole entry, looked up): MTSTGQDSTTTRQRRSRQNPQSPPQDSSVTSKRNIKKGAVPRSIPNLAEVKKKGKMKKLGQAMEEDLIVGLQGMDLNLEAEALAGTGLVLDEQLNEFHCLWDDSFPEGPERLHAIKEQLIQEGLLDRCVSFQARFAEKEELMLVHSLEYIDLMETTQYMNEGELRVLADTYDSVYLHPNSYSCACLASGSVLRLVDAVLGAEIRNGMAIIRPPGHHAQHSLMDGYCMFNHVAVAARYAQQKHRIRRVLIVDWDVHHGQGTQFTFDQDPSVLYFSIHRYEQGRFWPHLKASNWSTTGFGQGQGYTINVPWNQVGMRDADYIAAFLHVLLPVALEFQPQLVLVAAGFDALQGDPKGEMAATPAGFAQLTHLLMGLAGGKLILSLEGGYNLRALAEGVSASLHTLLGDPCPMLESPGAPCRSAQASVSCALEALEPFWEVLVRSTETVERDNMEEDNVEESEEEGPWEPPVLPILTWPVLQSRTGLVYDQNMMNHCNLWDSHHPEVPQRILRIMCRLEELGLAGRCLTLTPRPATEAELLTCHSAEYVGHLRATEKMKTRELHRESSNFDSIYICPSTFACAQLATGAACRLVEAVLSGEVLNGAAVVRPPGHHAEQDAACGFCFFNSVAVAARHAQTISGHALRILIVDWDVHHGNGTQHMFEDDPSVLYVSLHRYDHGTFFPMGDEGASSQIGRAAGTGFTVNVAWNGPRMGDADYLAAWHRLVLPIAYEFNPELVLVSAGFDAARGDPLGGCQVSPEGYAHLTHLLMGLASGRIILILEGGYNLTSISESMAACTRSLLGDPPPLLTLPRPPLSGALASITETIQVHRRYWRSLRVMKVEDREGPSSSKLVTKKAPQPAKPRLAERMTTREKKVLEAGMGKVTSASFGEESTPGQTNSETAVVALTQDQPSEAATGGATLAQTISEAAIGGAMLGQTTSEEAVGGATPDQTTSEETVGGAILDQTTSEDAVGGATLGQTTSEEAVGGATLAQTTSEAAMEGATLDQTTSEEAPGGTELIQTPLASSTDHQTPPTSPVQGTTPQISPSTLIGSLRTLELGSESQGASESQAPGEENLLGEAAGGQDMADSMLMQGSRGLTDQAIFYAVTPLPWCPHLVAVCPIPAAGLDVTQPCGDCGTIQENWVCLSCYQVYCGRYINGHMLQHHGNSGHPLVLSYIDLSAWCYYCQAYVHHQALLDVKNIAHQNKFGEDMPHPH
compound,measurement,value
O=C(NCCCNC(=O)c1ccc[nH]c1=O)c1cc(-c2ccccc2)on1,outcome,inactive
